Counter-ions that a name gives are not always drawn. ± gives the uncertainty stated by the source.
system: FLX1; test: cell viability z-score within plate (CellTiter-Glo), mean of 3 biological replicates; higher = higher viability relative to plate (less growth inhibition); conditions: 2 µM; time (hr): 120
Protocol: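 FLX1 fibrolamellar carcinoma cells (DNAJB1-PRKACA fusion), 600 cells/well in 384-well plates, treated with a Selleck kinase inhibitor library (L1200) at 2 uM for 5 days (120 hr); viability by CellTiter-Glo. A z-score was computed within each plate and averaged over three biological replicates.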

**Q.** `O=C(NCc1cccc(O)c1)Nc1nc(-c2ccncc2)cs1` was tested. Which “cell viability z-score within plate” value did it give?
**A.** 0.289 ± 0.42

**Q.** With `CCn1c(-c2nonc2N)nc2c(C#CC(C)(C)O)ncc(OC[C@H]3CCCNC3)c21` as the compound, how does the “cell viability z-score within plate” value read?
**A.** -1.24 ± 0.86

**Q.** How did the “cell viability z-score within plate” value turn out when `Nc1ccc(-c2ccc3ncc4ccc(=O)n(-c5cccc(C(F)(F)F)c5)c4c3c2)cn1` [Torin 2] was run?
**A.** 0.796 ± 0.29

**Q.** How did the “cell viability z-score within plate” value turn out when `COc1cc(Nc2ncc(F)c(Nc3ccc4c(n3)NC(=O)C(C)(C)O4)n2)cc(OC)c1OC` was run?
**A.** 0.701 ± 0.4

**Q.** Which “cell viability z-score within plate” value does the source give for `Cc1cc(C)c(/C=C2\C(=O)Nc3ccccc32)[nH]1` [Semaxanib (SU5416)] here?
**A.** -1.17 ± 0.77

**Q.** With `CCn1c(=O)c(-c2ccc(-c3cncs3)cc2Cl)cc2cnc(Nc3ccc(N4CCN(C)CC4)cc3)nc21` as the compound, how does the “cell viability z-score within plate” value read?
**A.** 0.491 ± 0.12

**Q.** `CCc1cncnc1N1CCN(Cc2nc3ccc(C(F)(F)F)cc3[nH]2)CC1` was tested. Which “cell viability z-score within plate” value did it give?
**A.** 0.164 ± 0.73

**Q.** For `CC[C@@H]1C(=O)N(C)c2cnc(Nc3ccc(C(=O)NC4CCN(C)CC4)cc3OC)nc2N1C1CCCC1`, which “cell viability z-score within plate” value is on record?
**A.** -1.49 ± 0.57

**Q.** `O=C(NC1CCNCC1)c1n[nH]cc1NC(=O)c1c(Cl)cccc1Cl` was tested. Which “cell viability z-score within plate” value did it give?
**A.** -0.72 ± 0.28

**Q.** `CS(=O)(=O)c1cccc(CNc2nc(Nc3ccc4c(c3)CCC(=O)N4)ncc2C(F)(F)F)c1` was tested. Which “cell viability z-score within plate” value did it give?
**A.** -2.81 ± 1.3

**Q.** How did the “cell viability z-score within plate” value turn out when `Cc1ccc(C(=O)Nc2cccc(C(F)(F)F)c2)cc1Nc1nc(-c2cccnc2)nc2c1cnn2C` was run?
**A.** -0.436 ± 0.34

**Q.** Which “cell viability z-score within plate” value does the source give for `CC(C)(O)CC(=O)NCCn1ccc2ncnc(Nc3ccc(Oc4cccc(C(F)(F)F)c4)c(Cl)c3)c21` here?
**A.** -0.891 ± 0.77

**Q.** With `CN1CCN(c2nc(C3=C(c4c[nH]c5ccccc45)C(=O)NC3=O)c3ccccc3n2)CC1` [Sotrastaurin] as the compound, how does the “cell viability z-score within plate” value read?
**A.** 0.764 ± 0.47

**Q.** With `COc1ccc2c(Oc3ccc(NC(=O)c4c(C)n(CC(C)(C)O)n(-c5ccccc5)c4=O)nc3)ccnc2c1` as the compound, how does the “cell viability z-score within plate” value read?
**A.** 0.446 ± 0.46

**Q.** Which “cell viability z-score within plate” value does the source give for `Cn1cc(C2=C(c3ccc(Cl)cc3Cl)C(=O)NC2=O)c2ccccc21` here?
**A.** -1.2 ± 0.71

**Q.** How did the “cell viability z-score within plate” value turn out when `CCS(=O)(=O)c1cccc(-c2cc(C(=O)NC3CCN(C)CC3)c(C)c3[nH]c4ncc(C)cc4c23)c1` was run?
**A.** 0.278 ± 0.45

**Q.** Which “cell viability z-score within plate” value does the source give for `COc1cc2nccc(Oc3ccc(NC(=O)C4(C(=O)Nc5ccc(F)cc5)CC4)cc3)c2cc1OC` [Cabozantinib malate (XL184)] here?
**A.** 0.553 ± 0.015

**Q.** How did the “cell viability z-score within plate” value turn out when `C=CC(=O)Nc1cccc(Nc2nc(Nc3ccc(OCCOC)cc3)ncc2F)c1` was run?
**A.** -0.411 ± 0.22

**Q.** How did the “cell viability z-score within plate” value turn out when `CNC(=O)c1nn(C)c2c1C(C)(C)Cc1cnc(Nc3ccc(N4CCN(C)CC4)cc3)nc1-2` was run?
**A.** 0.949 ± 0.33

**Q.** `CN(C)CCCn1cc(C2=C(c3c[nH]c4ccccc34)C(=O)NC2=O)c2ccccc21` was tested. Which “cell viability z-score within plate” value did it give?
**A.** -0.651 ± 0.3

**Q.** How did the “cell viability z-score within plate” value turn out when `CO[C@H]1C[C@@H]2CC[C@@H](C)[C@@](O)(O2)C(=O)C(=O)N2CCCC[C@H]2C(=O)O[C@H]([C@H](C)C[C@@H]2CC[C@H](n3cnnn3)[C@H](OC)C2)CC(=O)[C@H](C)/C=C(\C)[C@@H](O)[C@@H](OC)C(=O)[C@H](C)C[C@H](C)/C=C/C=C/C=C/1C` [Zotarolimus(ABT-578)] was run?
**A.** 0.264 ± 0.45

**Q.** With `O=C(NOCC1CC1)c1ccc(F)c(F)c1Nc1ccc(I)cc1Cl` as the compound, how does the “cell viability z-score within plate” value read?
**A.** 0.606 ± 0.25

**Q.** How did the “cell viability z-score within plate” value turn out when `C=CC(=O)Nc1cccc(Nc2nc(Nc3ccc(Oc4ccnc(C(=O)NC)c4)cc3)ncc2F)c1` was run?
**A.** 0.519 ± 0.21

**Q.** `CC(C)(C)NS(=O)(=O)c1cncc(-c2cc(F)c3nc(N)nn3c2)c1` was tested. Which “cell viability z-score within plate” value did it give?
**A.** 0.16 ± 0.77

**Q.** How did the “cell viability z-score within plate” value turn out when `O=C(c1ccc(Nc2nccc(-c3cc4ccccc4s3)n2)cc1)N1CCC(N2CCCC2)CC1` [IKK-16 (IKK Inhibitor VII)] was run?
**A.** 0.237 ± 0.33

**Q.** How did the “cell viability z-score within plate” value turn out when `CO[C@H]1C[C@@H]2CC[C@@H](C)[C@@](O)(O2)C(=O)C(=O)N2CCCC[C@H]2C(=O)O[C@H]([C@H](C)C[C@@H]2CC[C@@H](OP(C)(C)=O)[C@H](OC)C2)CC(=O)[C@H](C)/C=C(\C)[C@@H](O)[C@@H](OC)C(=O)[C@H](C)C[C@H](C)/C=C/C=C/C=C/1C` [Ridaforolimus (Deforolimus, MK-8669)] was run?
**A.** -0.102 ± 0.36

**Q.** With `CC(C)NC[C@@H](C(=O)N1CCN(c2ncnc3c2[C@H](C)C[C@H]3O)CC1)c1ccc(Cl)cc1` [Ipatasertib (GDC-0068)] as the compound, how does the “cell viability z-score within plate” value read?
**A.** 1.05 ± 0.14

**Q.** `CC(C)(C)c1cc(NC(=O)Nc2ccc(-c3cn4c(n3)sc3cc(OCCN5CCOCC5)ccc34)cc2)no1` [Quizartinib (AC220)] was tested. Which “cell viability z-score within plate” value did it give?
**A.** -0.415 ± 0.29

**Q.** Which “cell viability z-score within plate” value does the source give for `COc1cc(N2CCC(N(C)C)CC2)ccc1Nc1ncc(Cl)c(Nc2ccccc2P(C)(C)=O)n1` here?
**A.** 0.0333 ± 0.4

**Q.** `COc1cc(Nc2c(C#N)cnc3cc(OCCCN4CCN(C)CC4)c(OC)cc23)c(Cl)cc1Cl` [Bosutinib (SKI-606)] was tested. Which “cell viability z-score within plate” value did it give?
**A.** 0.309 ± 0.56

**Q.** `O=C(Nc1cccc(Cl)c1)Nc1ncc(CCNc2ncnc3ccsc23)s1` [SNS-314 Mesylate] was tested. Which “cell viability z-score within plate” value did it give?
**A.** -2.37 ± 0.38
